Measured values published in PubChem BioAssay AID504660 (National Center for Advancing Translational Sciences (NCATS), 2011).
Among all 360,000 compounds or so, about 3,700 (1%) were called active. Only a selection was taken, and actives are over-represented in it overall. Values without a mark were called inactive. No stated cut-off is given here; in the data, active means activation above about 30%; inactive means the rest.

What follows are molecules tested against D(1A) dopamine receptor (Homo sapiens) (UniProt P21728) (assay: Allosteric Agonists of the Human D1 Dopamine Receptor: qHTS). Settings: HEK293 T-REx D1 cells, calcium flux, agonist mode; at 2 µM; stronger effect = higher value.
Sequence of D(1A) dopamine receptor (Homo sapiens) (P21728 whole entry, looked up): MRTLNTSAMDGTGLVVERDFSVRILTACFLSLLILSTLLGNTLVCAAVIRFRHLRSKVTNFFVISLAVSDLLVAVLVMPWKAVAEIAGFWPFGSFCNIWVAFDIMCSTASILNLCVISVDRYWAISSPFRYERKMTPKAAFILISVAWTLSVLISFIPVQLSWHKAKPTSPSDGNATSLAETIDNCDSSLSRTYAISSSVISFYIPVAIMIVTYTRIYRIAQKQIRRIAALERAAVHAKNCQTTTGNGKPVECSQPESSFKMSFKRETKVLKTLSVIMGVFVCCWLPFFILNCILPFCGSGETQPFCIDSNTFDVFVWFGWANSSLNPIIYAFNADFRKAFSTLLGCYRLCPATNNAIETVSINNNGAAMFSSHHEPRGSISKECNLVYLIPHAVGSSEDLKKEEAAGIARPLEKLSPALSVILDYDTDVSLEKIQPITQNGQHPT
Source text: NIH Chemical Genomics Center [NCGC] NIH Molecular Libraries Probe Centers Network [MLPCN] MLPCN Grant: NS064831-01 Assay Submitter (PI): David Sibley Dopamine receptors (DARs) are involved in the etiology and/or therapy of a number of neuropsychiatric and endocrine disorders. For instance, all receptor-based antiparkinsonian drugs work via stimulating the D1 DAR subtype whereas all FDA-approved antipsychotic agents are antagonists of this receptor. […] There are three different types of allosteric modulators that we are seeking, two of which will stimulate or augment receptor signaling, allosteric agonists and potentiators, while the third, allosteric antagonists, will attenuate receptor signaling. The present primary screening assay measures compound agonism by tracking calcium flux in a […], inducible Hek293 Trex D1 cell line.
Freshly passaged cells are plated in 1536 well black, clear bottom plates at a density of 4000 cells/well in 3 ul of complete media containing 1x tetracycline inducer. After an overnight incubation at […] in 5% CO2, cells are loaded with 2 ul of the no wash Calcium Assay Kit (ABD Bioquest) and incubated at room temperature for 30 to 90 minutes. Agonist read: A 10 cycle (1 second/cycle) baseline measurement is taken and then the FDSS online 1536 pintool delivers 23 nl of compound library (as well as dopamine controls) to the plate. The plate is measured for kinetically at 1 cycle/sec for 180 seconds and is considered to be the agonist portion of the assay (eg, compounds which activate a positive calcium response during this portion are flagged as potential agonists). Following the 180 second read, 1 ul of either an EC20 (positive modulation assay) or EC80 (negative modulation assay) is delivered by an onboard pipette head. Measurements are taken kinetically for an additional 180 seconds.
Further: 0% is about no effect.

Row | Structure (SMILES) | activation
1 | Cc1cccc(S(=O)(=O)c2cn(Cc3ccccc3)c3cc(N4CCOCC4)c(F)cc3c2=O)c1 | 1.08%
2 | COCCN(Cc1ccccc1)C(=O)Cc1ccc(S(=O)(=O)N2CCOCC2)s1 | 134% (active)
3 | CCCn1c2ccccc2c2cnn(CC(=O)NCC3CCN(Cc4ccc(C)cc4)CC3)c(=O)c21 | 32% (active)
4 | COc1ccccc1CNC(=O)C(=O)NCC(c1cccs1)S(=O)(=O)c1cccs1 (stereo not given) | 7.48%
5 | FC(F)(F)c1cc(-c2ccco2)nc(NCc2ccc(Cl)cc2)n1 | 7.88%
6 | CCCCCn1c(=O)[nH]c2cc(C(=O)Nc3cc(C)cc(C)c3)ccc2c1=O | 0.484%
7 | COc1ccc(S(=O)(=O)NCCSc2nnnn2-c2ccccc2)cc1 | 2.54%
8 | COc1ccc(NC(=O)CCN2CCN(CCO)CC2)cc1 | 1.35%
9 | COc1ccccc1-c1noc(CSc2nnc(-c3ccccc3)n2-c2ccc(C)c(C)c2)n1 | 0.886%
10 | Cc1cc(C(=O)NC2CCN(Cc3ccccc3)CC2)n[nH]1 | 1.69%
11 | CCOc1cccc2c1N[C@@H](c1ccc(C(=O)O)cc1)[C@H]1CC=C[C@@H]21 | 7.61%
12 | CCOC(=O)N1CCc2c(sc3c2c(=O)n(-c2ccc(CC)cc2)c(=O)n3C)C1 | -0.644%
13 | O=c1c2ccccc2[nH]c(=S)n1CCN1CCC(=C(c2ccc(F)cc2)c2ccc(F)cc2)CC1 | 0.942%
14 | O=C(Nc1cccc(-c2cccc(Cl)c2)c1)C1CCN(C2CCC2)CC1 | 33.2% (active)
15 | Cn1nnnc1SCCNCc1ccc(Cl)c(Cl)c1 | -0.329%
16 | O=C(CCNS(=O)(=O)c1ccccc1)NCCSc1ccc(Br)cc1 | 11.3%
17 | Cc1cccc(NC(=O)Cn2nc(-c3ccc(Cl)cc3)c3ccccc3c2=O)c1 | 35.9% (active)
18 | COc1ccc(C(=O)C2CCCN(S(=O)(=O)c3cccc(C)c3)C2)c(C)c1 (stereo not given) | 12.7%
19 | CC(C)N(Cc1ccccc1)C(=S)Nc1ccc(OC(F)F)cc1 | 15.8%
20 | O=C(CNC(=O)c1ccccc1)OC(C(=O)Nc1cc([N+](=O)[O-])ccc1F)c1ccccc1 (stereo not given) | 1.22%
21 | Cc1ccc(Cl)cc1NC(=O)CSc1nc2ccccc2nc1Cc1ccccc1 | 3.58%
22 | OCCn1c(-c2ccccc2)csc1=Nc1ccccc1 | 0.78%
23 | CCc1ccccc1N1C(=O)CN(S(=O)(=O)CC)CC1(C)C(=O)NC1CCCCC1 (stereo not given) | 0.155%

Row | Structure (SMILES) | activation
24 | Cn1c(=O)c(=O)n(C)c2cc(NC(=O)c3ccccc3Br)ccc21 | 0.667%
25 | CCc1ccccc1NC(=O)c1sc2nc3c(cc2c1N)CN(Cc1ccccc1)CC3 | 0.298%
26 | CCOc1ccc(NC(=O)c2cn(C3CCCCC3)c(=O)c3c2c2ccccc2n3C)cc1 | 2.25%
27 | Cc1ccc(NC(=O)CN2C(=O)C(c3ccc(F)cc3)=NC23CCCCCC3)c(C)c1 | 7.18%
28 | Cc1ccc(CNC(=O)c2ccccc2CCc2ccccc2)cc1 | 4.45%
29 | CC1=CC2=NC(=O)/C(=C/c3coc4ccccc4c3=O)C(=N)N2O1 | 227% (active)
30 | O=C(Nc1ccccc1)N1CCN(C2c3ccccc3-c3ccccc32)CC1 | 35.4% (active)
31 | COC(=O)c1sc(-c2ccc(C(C)(C)C)cc2)cc1NC(=O)/C=C/C(=O)O | 33% (active)
32 | Cc1ccc(Cl)cc1N1CCN(C(=O)c2cccc3c(=O)c(C)c(-c4ccccc4)oc23)CC1 | 34.3% (active)
33 | O=C(NCc1ccccc1)C(=O)NCC(c1ccco1)S(=O)(=O)c1ccc(Cl)cc1 (stereo not given) | 0.796%
34 | Cc1ccccc1CNC(=O)Cn1c(C)c2cnn(-c3ccccc3)c(=O)c2c1C | 3.52%
35 | CCN(CC)c1ccc(NC(=O)CN2CCN(CC(=O)Nc3ccc(Cl)cc3)CC2)cc1 | 2.48%
36 | CC(=O)c1c(C)[nH]c(C(=O)COC(=O)c2cccc(S(=O)(=O)N(C)c3ccccc3)c2)c1C | 31.9% (active)
37 | CN(C)c1ccc(C(CNS(=O)(=O)c2cc(F)ccc2F)N2CCOCC2)cc1 (stereo not given) | 5.52%
38 | c1ccc(C[C@H]2CNCCN2CCC23CC4CC(CC(C4)C2)C3)cc1 | 39.5% (active)
39 | CCOc1cccc2cc(-c3cn4c(n3)sc3cc(C)ccc34)c(=O)oc12 | 0.779%
40 | Cc1ccc(Cn2c(=O)n(Cc3nc(-c4ccccc4)no3)c(=O)c3cc4c(cc32)OCO4)cc1 | -0.256%
41 | COc1ccc(-c2nc3ccccc3s2)cc1NC(=O)COc1ccccc1C | -0.142%
42 | O=C(CNC(=O)c1ccccc1F)c1ccc(Br)cc1 | -0.969%
43 | CC(=O)c1c(C)n(S(=O)(=O)c2ccc(Cl)cc2)c2ccc(NS(=O)(=O)c3ccc(Cl)cc3)cc12 | 2.47%
44 | CC(O)c1nc2ccccc2n1Cc1ccc([N+](=O)[O-])cc1 (stereo not given) | 0.897%
45 | COc1cc(CN2CCC(n3nccc3NC(=O)CCCc3ccccc3)CC2)ccc1O | 0.415%
